# Assay outcomes: PubChem BioAssay, National Center for Advancing Translational Sciences (NCATS)
# Pf growth 96h: P. falciparum growth inhibition at 96 hour, primary screen for plastid delayed-death inhibitors | P. falciparum luciferase reporter growth, 96 h | Potency, µM (top dose mostly 28.7 µM), without a hit: top-dose activity change, negative = inhibition, actives largely listed as inhibitors | hit rate 6.9% among 320,000; further: potency means the concentration at half of the fitted maximal effect; on the % scale 0 is the no-effect control and ±100 the full control effect
#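 Luminescence readout: decreased luciferase signal marks inhibited growth of reporter-expressing P. falciparum in infected red cells (2% hematocrit, 0.05% parasitemia final), exposed to compound two generations (96 h, 37 C, 5% CO2).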
# Shiga inhibitor: blocks Shiga toxin action in Vero cells. inhibition, % at 38.7 µM. hit rate 9.2% among 290,000. Vero cells, Shiga toxin protein synthesis inhibition reporter; in the data active means inhibition mostly above about 28%, no sharp cut-off; inactive means mostly below about 43%; further: 0% is about no effect
# HCMV inh: human cytomegalovirus inhibition | HFF cells, HCMV-luciferase reporter, 72 h; active compounds read low | activity change, negative = inhibition, % at 57.5 µM | hit rate 4.5% among 410,000 | AID 1259415; in the data active means activity change below about -60%; inconclusive means no clear call, values can overlap the other calls; inactive means above about -39%; further: on the % scale 0 is the no-effect control and ±100 the full control effect
#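 Inhibition of viral replication was scored as loss of reporter luminescence in HFFs infected with HCMV-luciferase (MOI 1 PFU/cell) for 72 h; compounds tested at 2 doses, normalized to buffer and Salinomycin controls.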
# Pf growth 48h: P. falciparum growth inhibition at 48 hours (one generation); P. falciparum luciferase growth in erythrocytes, 48 h; AID 504832; hit rate 5.9% among 310,000; Potency, µM (series often up to 28.7 µM), without a hit: top-dose activity change, negative = inhibition, actives largely listed as inhibitors; further: potency means the concentration at half of the fitted maximal effect; on the % scale 0 is the no-effect control and ±100 the full control effect
#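 Parasite viability was followed by luminescence of a genomically integrated firefly luciferase. Cultures held 0.1% parasitemia at 2% hematocrit (final), incubated under 5% CO2 at 37 C.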
# Cycloheximide cs: counter-screen hit for Shiga toxin inhibitors, cycloheximide. hit rate 12% among 300,000. max response, %. cell reporter, cycloheximide protein synthesis inhibition counterscreen. AID 2314; in the data active means max response mostly above about 13%, no sharp cut-off; inactive means mostly below about 14%; further: read at 38.3 µM for the half of the compounds with a filed dose; 0% is about no effect
# * marks the source's active call; other numbers are inactive results; u = inconclusive; x = no result given; + = active, no number. The list is not random: actives were taken first. Their share in the collection is about 20%. Unless noted, the call rests on the fitted dose curve; in most records, active means well fitted inhibition curve with a large enough effect; inconclusive means small, poorly fitted or top-dose-only effect, or another doubt; inactive means no such curve, though single readings can be large or run the other way.
SMILES,Pf growth 96h,Shiga inhibitor,HCMV inh,Pf growth 48h,Cycloheximide cs
COc1cc(NC(=O)c2nccnc2N)cc(C(=O)Nc2cccc(C(F)(F)F)c2)c1,u,-2.9,-7.4,u,-1.5
Cc1cc(=O)n(Cc2c(F)cccc2Cl)c2c1c(C)nn2-c1cccc(F)c1,x,x,6.2,x,x
CN(C)c1ccc(Sc2ccc3nc(N)nc(N)c3c2)cc1,x,x,-92.1*,x,x
Cc1ccc2nc3n(c(=O)c2c1)-c1ccccc1C(=O)NC3CC(C)C (configuration not stated),x,x,-14.0,x,x
Cc1ccc(S(=O)(=O)N2[C@@H](c3ccc(C(C)(C)C)cc3)C(C(=O)O)=CC[C@H]2c2ccc(C(C)C)cc2)cc1,x,x,-25.8,x,x
O=S(=O)(NCCc1nnc2ccc(SCc3c(F)cccc3Cl)nn12)c1ccccc1,x,x,-31.1,x,x
CCOc1cc2c(cc1/C=C1/NC(=O)N(CC(=O)OC)C1=O)OCO2,u,9.9,22.7,-7.3%,-0.5
CC(C)CC(NC(=O)C(CO)NC(=O)C1CCC(=O)N1)C(N)=O (configuration not stated),10.4µM*,28.3,-37.2,0.8%,6.1
CC(=O)Nc1nc(CCl)cs1,4.9%,8.7,-35.1,8.7%,-2.0
C/C(=N\NC(=O)c1ccccc1)c1ccc2c(c1)OCO2,-16.8%,95.7*,-2.7,x,51.4*
CCN1C(=O)C(=Cc2ccc(C)s2)C(=O)N(CC)C1=S,108.2%,44.4*,32.0,103.2%,21.1
COc1ccc(-c2cc3cc(OC)c(OC)cc3c(C)n2)cc1C,10.4µM*,37.1,-13.8,u,11.9
Cc1nc(N2CCC(C)CC2)c2c(C)c(C(=O)O)sc2n1,-6.4%,12.5,-25.0,8.7%,-1.9
CCC(=O)c1ccc(N2CCN(C(=O)c3ccccc3)CC2)c(F)c1,29.5%,20.9,-36.4,-16.4%,-2.0
c1ccc2[nH]c(CCCc3nc4ccccc4[nH]3)nc2c1,13.1µM*,-5.1,-7.6,u,-2.0
CN1CCN(c2ccccc2NC(=O)c2cc3c(s2)-c2ccccc2OC3)CC1,u,-6.6,-1.8,10.4µM*,-5.6
COc1ccc(-n2sc3c(c2=S)-c2cc(OC)ccc2NC3(C)C)cc1,u,-5.8,-68.0*,u,1.0
COc1ccc(C2CC(c3ccc(F)cc3)=NN2c2ccccc2)cc1OC (configuration not stated),u,90.1*,76.8,u,25.5*
COCCCNC(=S)NNC(=O)c1cccnc1,x,34.2,29.4,25.9%,3.5
COc1ccccc1-c1csc(C(NC(C)=O)c2ccccc2)n1 (configuration not stated),x,x,-78.9*,x,x
CN(C)c1ccc(CNc2nc3cc(-c4ccc(F)cc4)sc3c(=O)n2C)cc1,x,x,-85.7*,x,x
Cc1cc(Br)ccc1OCCCCN1CCC(C)CC1,-21.4%,-11.8,-60.2*,14.7µM*,-5.1
C#CCOCCOCCOCCNc1nc(OC)nc(N2CCN(C(=O)[C@H](CCC(=O)O)n3cc(C(N)CO)nn3)CC2)n1 (some centres not stated),0.0%,x,-11.2,6.9%,x
CCC(CC)c1nnc(NC(=O)C2COc3ccccc3O2)s1 (configuration not stated),154.0%,66.6*,79.7,162.0%,35.9*
CC(=O)c1c(C)[nH]c(C(=O)Nc2ccc(N3CCCCCC3)cc2)c1C,x,x,-36.5,x,x
SMILES,Pf growth 96h,Shiga inhibitor,HCMV inh,Pf growth 48h,Cycloheximide cs
Cc1ccc(C(=O)N/C(=C\c2ccc(-c3ccccc3[N+](=O)[O-])o2)C(=O)NCCCN(C)C)cc1,5.22µM*,15.0,u,2.62µM*,10.4
Cc1csc(NC(=O)c2ccc(C)o2)n1,0.0%,+,-26.2,169.7%,59.3*
Cc1ccc(Nc2ccc(S(=O)(=O)N3CCOCC3)cc2[N+](=O)[O-])c(C)c1,-99.4%,-3.1,-64.8*,u,-1.8
CC(NC(N)=O)C(=O)OCC(=O)c1ccc(-c2ccccc2)cc1 (configuration not stated),41.7%,43.1*,18.0,11.0%,36.1*
COc1cc(C=C2CCCC(=Cc3ccc(OCC4CO4)c(OC)c3)C2=O)ccc1OCC1CO1 (configuration not stated),x,x,-67.9*,x,x
COc1ccc(C(=O)Nc2cc(C(F)(F)F)ccc2-n2cnc3ccccc32)cc1,u,-2.8,-72.8*,u,-0.5
